# Shown are actives, neighbours in structure and some others; about 1.1% of the full set was active somewhere.
# TrxR1 substrate: qHTS Assay for Substrates of Mammalian Selenoprotein Thioredoxin Reductase 1 (TrxR1): qHTS. purified TrxR1 substrate turnover, NADPH consumption readout. Potency, µM (titrated, usually from 114 µM). hit rate 0.01% among 390,000. AID 588456, 2011; further: nearly all actives have a fitted effect of over 50% in size
#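 Rat TrxR1, dispensed at 90 nM, was prereduced with 400 uM NADPH (final) for 5 min at ~22 deg C, then incubated with compound 15 min before 400 uM selenite. A first-read NADPH fluorescence drop versus no-compound background flagged substrates.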
# RGS4 inhibitor: Inhibitors of Regulator of G Protein Signaling (RGS) 4: qHTS; hit rate 0.039% among 390,000; Regulator of G-protein signaling 4 (Homo sapiens), P49798; Potency, µM (series often up to 114 µM), hits mostly inhibitors; Transcreener GDP fluorescence polarization, RGS4-accelerated GTP hydrolysis; further: nearly all actives have a fitted effect of over 75% in size
#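 MLSMR compounds (23 nl, pin-transferred) preincubated 10 min at room temperature with a 500nM (2x) first reagent, then RGS4 at 900nM (2x) plus Transcreener GDP mix added; fluorescence polarization (620/688 nm) read before and after 90 min at 30 °C.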
# rTrxR1 inhibitor: qHTS Assay for Inhibitors of Mammalian Selenoprotein Thioredoxin Reductase 1 (TrxR1): qHTS | Thioredoxin reductase 1, cytoplasmic (Rattus norvegicus), O89049 | recombinant rTrxR1, NADPH fluorescence consumption, selenite substrate | Potency, µM (top dose mostly 114 µM), actives largely listed as inhibitors | hit rate 1% among 390,000 | AID 588453, 2011; further: nearly all actives have a fitted effect of over 65% in size
#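 Rat TrxR1 (90 nM in the dispensed reagent) was pre-reduced with 400 uM NADPH for 5 min at room temperature, then incubated with compound for 15 min. After 400 uM selenite was added, NADPH fluorescence (Ex 340/Em 450 nm) was followed for 8 min.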
# mIDH1 inhibitor: qHTS for Inhibitors of mutant isocitrate dehydrogenase 1 (IDH1): qHTS; Isocitrate dehydrogenase [NADP] cytoplasmic (Homo sapiens), O75874; IDH1-R132H enzyme, NADPH consumption, diaphorase/resazurin fluorescence; Potency, µM (series often up to 76.6 µM), usual class: inhibitors; hit rate 0.093% among 390,000; AID 602179, 2012; further: nearly all actives have a fitted effect of over 65% in size
#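 IDH1-R132H (0.5 ug/mL) preincubated 30 min with compound, then NADPH (0.016 mM) and alpha-KG (2 mM) added; 80 min at RT, pH 7.5. Remaining NADPH coupled via diaphorase/resazurin to fluorescence (540/590 nm); concentration-response curves normalized to no-enzyme control.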
# Eya2 phos inh: qHTS Assay for Inhibitors of the Phosphatase Activity of Eya2 | Protein phosphatase EYA2 (Homo sapiens), O00167 | recombinant Eya2, OMFP fluorescence dephosphorylation (OMFP is methylfluorescein phosphate) | Potency, µM (titrated, usually from 76.9 µM), hits mostly inhibitors | hit rate 0.006% among 330,000 | AID 488837, 2010
# Target sequence (O00167 whole entry, looked up): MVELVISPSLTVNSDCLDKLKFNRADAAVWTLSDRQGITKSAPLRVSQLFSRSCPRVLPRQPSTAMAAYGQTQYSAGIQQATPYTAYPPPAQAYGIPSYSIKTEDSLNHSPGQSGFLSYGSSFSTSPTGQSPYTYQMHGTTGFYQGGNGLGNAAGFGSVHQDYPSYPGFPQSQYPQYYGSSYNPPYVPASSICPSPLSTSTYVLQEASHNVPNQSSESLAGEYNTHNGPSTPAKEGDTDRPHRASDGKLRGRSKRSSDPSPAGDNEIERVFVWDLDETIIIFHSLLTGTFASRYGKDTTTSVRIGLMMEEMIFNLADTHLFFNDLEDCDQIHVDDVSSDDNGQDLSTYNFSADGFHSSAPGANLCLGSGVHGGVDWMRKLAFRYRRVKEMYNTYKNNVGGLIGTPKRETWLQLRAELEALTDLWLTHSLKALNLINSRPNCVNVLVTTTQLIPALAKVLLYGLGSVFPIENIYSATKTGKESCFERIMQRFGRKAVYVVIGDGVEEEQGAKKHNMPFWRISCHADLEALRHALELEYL
#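 Eya2 protein (added as 0.2 uM solution) was preincubated with compound for 10 min at ambient temperature in 50 mM HEPES pH 7.5, 50 mM NaCl, 5 uM MgCl2, 0.05% BSA, 1 mM DTT. OMFP (added at 50 uM) then reacted 10 min; fluorescence read at 485/525 nm.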
# A number is an active result; – = inactive; ? = inconclusive; · = no result shown; [ ] = another dose, or the depositor's remark. The call rests on the fitted dose curve; in most records, active means well fitted curve in the direction sought with a large enough effect; inconclusive means small, poorly fitted or top-dose-only effect, or another doubt; inactive means no such curve, though single readings can be large; an effect the other way counts as inactive or inconclusive.
SMILES,TrxR1 substrate,RGS4 inhibitor,rTrxR1 inhibitor,mIDH1 inhibitor,Eya2 phos inh
COC(=O)c1cn[nH]c1NC(=S)Nc1ccccc1C,–,–,0.79µM,–,–
C=C[C@@]1(C)CC(=O)[C@@]2(O)[C@@]3(C)[C@@H](O)CCC(C)(C)[C@@H]3[C@H](OC(=O)CCN(C)C)[C@H](OC(C)=O)[C@@]2(C)O1,·,8.44µM,·,·,·
CSc1nc(O)c(C(c2ccc(OC(C)C)cc2)c2c(O)nc(SC)[nH]c2=O)c(=O)[nH]1,–,?,11.2µM,–,·
CCCCOc1ccc(-c2nnn(CCC(=O)N3CCOCC3)n2)cc1,–,–,–,–,–
O=C1CN(CC(=O)N2CCCCC2)c2ccccc2O1,–,–,25µM,–,–
CCN(CC(=O)Nc1c(F)cccc1F)C(=O)CCOc1ccccc1,–,–,–,–,–
CCc1cccc(C)c1NC(=O)c1cc(C)oc1C,–,–,–,–,–
Cc1ccc(NCCC(=O)c2cccc([N+](=O)[O-])c2)cc1,–,–,3.5µM,–,–
CN(C)CCNc1oc(COc2ccc(Cl)cc2Cl)nc1C#N,–,–,–,–,–
Cc1cccc2cc(CN(CC3CCCO3)C(=S)NCc3ccco3)c(=O)[nH]c12 (stereo unspecified),–,–,–,–,–
Cc1ccc(-n2nc3c(=O)n(CC(=O)NCCC(C)C)nc(C)c3c2C)cc1,–,–,–,–,·
CN(C)/[N+]([O-])=N/Oc1cc(F)c([N+](=O)[O-])cc1[N+](=O)[O-],–,·,20µM,·,·
CCn1c2ccccc2c2cc(NC(=O)c3ccc(Br)o3)ccc21,–,?,18µM,–,–
Cc1ccc(C(c2cc(Cl)c3cccnc3c2O)N2CCN(C)CC2)cc1 (stereo unspecified),–,?,4.5µM,–,–
O=C(COc1cc(F)ccc1[N+](=O)[O-])Nc1ccc2c(c1)OCO2,–,–,–,–,–
CCOc1ccccc1C1CC(=O)NC(C)=C1C(=O)OCc1ccc(C)cc1 (stereo unspecified),–,–,–,–,·
Cc1ccnc(Sc2ccc([N+](=O)[O-])cc2[N+](=O)[O-])n1,–,–,20µM,–,–
CC1(C)CC2(CC(c3ccccc3F)c3ccc(O)c(O)c3O2)NC(=S)N1 (stereo unspecified),–,?,2.8µM,–,–
CCOc1ccc(CC(=O)C2C(=O)CCCC2=O)cc1OCC,–,–,28µM,–,–
Cc1ccc(-n2c(SCC(=O)NCc3ccco3)nnc2-c2cccnc2)c(C)c1,–,–,56µM,–,–
C(=Cc1cccnc1)c1ccncc1,–,–,–[2.29 µM],–,·
O=C(/C=C/c1ccccc1)NNC(=O)c1cccc(Cl)c1,–,–,–,–,–
CCN(CC)CCCNC(=O)/C=C/C(=O)O,–,–,2.8µM,–,–
COc1ccc2c([N+](=O)[O-])c(Cl)[nH]c2c1,–,?,14µM,–,–
CC(C)(C)OC(=O)N1CC=C2C(C#N)=C(N)C(C#N)(C#N)[C@H](c3cccnc3)[C@H]2C1,–,–,40µM,?,–
SMILES,TrxR1 substrate,RGS4 inhibitor,rTrxR1 inhibitor,mIDH1 inhibitor,Eya2 phos inh
O=c1c2ccccc2nc(/C=C/c2ccccc2)n1CCc1ccccc1,–,–,–,–,–
N#Cc1c(C(F)(F)F)cc(-c2cccs2)nc1SCc1ccc(F)cc1,–,–,?,–,·
Oc1c(C(c2ccccc2Cl)N2CCCC2)ccc2cccnc12 (stereo unspecified),–,–,7.1µM,–,–
O=C(c1cccnc1)N1CCN(c2ccc(Cl)cc2)CC1,–,–,–,–,–
Cc1ccccc1NC(=O)CSc1ccc(-c2ccco2)nn1,–,–,?,–,–
Cc1ccc(CN(C)C(=O)c2cccc(S(=O)(=O)N3CCc4ccccc4C3)c2)o1,–,?,40µM,–,–

# Assay outcomes deposited in PubChem by National Center for Advancing Translational Sciences (NCATS).
